The record followed here is the supplement of paper PMC9897528.

Unmarked numbers belong to inactive results.

The subject of the experiment is Scedosporium aurantiacum CBS 136046. Briefly: growth inhibition relative to DMSO control (OD600); higher = more antifungal activity, active = 80 or more. Conditions: 5 µM; 72 h; 37 °C.
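Note: conidia screened in RPMI 1640 medium under 5% CO2, growth read by spectrophotometer, medium with 0.5% DMSO serving as the untreated reference.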

As for `COc1cc(C(C)(C)CCCC(C)C)cc(OC)c1OC`, the growth inhibition was 13.3%.

Take `NC1(C(=O)O)CCP(=O)(O)CC1` (stereo not drawn): the growth inhibition was 11.9%.

With `COC(=O)Nc1nc2ccccc2[nH]1`, the growth inhibition is 1.58%.

Regarding `CCN1CCN(Cc2nc3ccc([N+](=O)[O-])cc3c(=O)n2-c2ccccc2F)CC1`, the growth inhibition is 2.42%.

For the compound `COc1ccccc1CN[C@H]1C2CCN(CC2)[C@H]1C(c1ccccc1)c1ccccc1`, the growth inhibition is 25.9%.

As for `Nc1c(C(=O)NCc2ccco2)c2nc3ccccc3nc2n1CCN1CCCCC1`, the growth inhibition was 36.7%.

With `C[N+]1(C)CCCC(OC(=O)C(O)(c2ccccc2)c2ccccc2)C1` (stereo not drawn), the growth inhibition is 34.9%.

As for `CC(C)Oc1cccc(NC(=O)c2ccccc2C(F)(F)F)c1`, the growth inhibition is 6.87%.

For the compound `C[C@@]1(O)[C@H](O)[C@@H](CO)O[C@H]1n1ccc2c(N)ncnc21`, the growth inhibition was 3.66%.

As to `CCCCc1ccc(C(=O)O)nc1`, the growth inhibition was 15.8%.

Regarding `CN1C(=O)C(c2ccccc2)C(=O)N(c2ccccc2)c2cc(C(F)(F)F)ccc21` (stereo not drawn), the growth inhibition is 2.84%.

As to `O=C(NC12CC3CC(CC(C3)C1)C2)c1cc2ccccc2[nH]1`, the growth inhibition is 1.85%.

For the compound `C[C@H]1CC[C@]2(NC1)O[C@H]1C[C@H]3[C@@H]4CC[C@H]5C[C@@H](O)CC[C@]5(C)[C@H]4CC[C@]3(C)[C@H]1[C@@H]2C`, the growth inhibition is 8.88%.
